Screens from PubChem BioAssay.
MCL1 BIM primary – inhibitors of human MCL1 binding to BIM-BH3 peptide; Q07820; GST-MCL1 / FITC-Bim-BH3 fluorescence polarization; inhibition, % at 10.9 µM; 0.68% of 320,000 active;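 active = inhibition above the mean inhibition of all tested compounds plus 3 SD, set per campaign, cut at about 40% in these data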;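 note: 0% = DMSO wells and 100% = unlabeled Bim-BH3 peptide control; higher means more loss of mP so more displacement of Bim peptide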
GLD-1 RNA inh – GLD-1-TGE RNA interaction inhibition (C. elegans); Q17339; purified GLD-1 + fluorescein TGE RNA, fluorescence polarization; inhibition, % at 5.96 µM; 0.44% of 320,000 active;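 active = percent inhibition above a per-plate cutoff, the plate mean of test compounds plus 3 SD, cut at about 30% in these data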;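 note: 0% = DMSO wells with GLD-1 and probe and 100% = wells lacking GLD-1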
Target sequence (Q17339 whole entry, looked up): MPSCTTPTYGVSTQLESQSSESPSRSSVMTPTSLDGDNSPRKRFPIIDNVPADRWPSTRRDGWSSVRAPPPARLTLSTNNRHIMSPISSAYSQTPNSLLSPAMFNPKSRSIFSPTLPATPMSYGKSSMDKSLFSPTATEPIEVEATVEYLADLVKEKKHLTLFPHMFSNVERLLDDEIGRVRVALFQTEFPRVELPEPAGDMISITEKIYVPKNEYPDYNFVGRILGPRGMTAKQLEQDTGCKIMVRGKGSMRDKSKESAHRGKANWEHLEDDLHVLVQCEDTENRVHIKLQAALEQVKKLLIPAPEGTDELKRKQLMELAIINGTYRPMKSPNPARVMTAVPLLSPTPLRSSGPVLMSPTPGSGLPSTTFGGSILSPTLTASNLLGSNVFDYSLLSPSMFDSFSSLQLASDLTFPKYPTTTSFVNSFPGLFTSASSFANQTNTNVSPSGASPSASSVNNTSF
MEX-5 binding – C. elegans MEX-5 TCR-2 RNA binding activity; 0.38% of 300,000 active; AID 1832; activity score (negative = inhibition of binding), % at 10 µM; MEX-5/FITC-TCR2 RNA binding, fluorescence polarization; active compounds read low;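 active = inhibition past about -25% in most replicates, and total fluorescence under double the plate's negative control median, limit read from the data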;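 note: 0% = DMSO and -100% = 5 µM competing unlabeled TCR2 RNA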
Yeast superoxide – yeast age-related superoxide inhibition as caloric restriction mimetic | S. cerevisiae aged cells, superoxide DHE fluorescence; active compounds read low | superoxide response (% of plate mean), % at 10 µM | 0.18% of 330,000 active | AID 2690;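 active = superoxide response under a set limit, about three screen SD below normal, cut at about 65% in these data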;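 note: yeast aged for seven days with compound at 30 °C before DHE staining; 100% = average MFI of all compound-treated wells on the plate with controls excluded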
LANA-H2B inh – blocks KSHV LANA binding to histone H2A/H2B; 0.6% of 320,000 active; Q9QR71; inhibition, % (concentration not given with the values); AID 2629; cell-free LANA-H2A/H2B peptide, fluorescence polarization; in the data active = inhibition mostly above about 10%, no sharp cut-off; inactive = mostly below about 6.7%
Bcl-xL primary – inhibitors of human Bcl-xL; GST-Bcl-xL / FITC-Bim BH3 peptide fluorescence polarization; Q07817; AID 2129; inhibition, % at 10.9 µM; 0.7% of 320,000 active;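 active = inhibition above the mean of all tested compounds plus 3 SD, cutoff set per campaign, cut at about 30% in these data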;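 note: 0% = DMSO wells and 100% = unlabeled Bim-BH3 peptide competitor; inhibitors lower millipolarization by displacing the labeled peptide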
Target sequence (Q07817 whole entry, looked up): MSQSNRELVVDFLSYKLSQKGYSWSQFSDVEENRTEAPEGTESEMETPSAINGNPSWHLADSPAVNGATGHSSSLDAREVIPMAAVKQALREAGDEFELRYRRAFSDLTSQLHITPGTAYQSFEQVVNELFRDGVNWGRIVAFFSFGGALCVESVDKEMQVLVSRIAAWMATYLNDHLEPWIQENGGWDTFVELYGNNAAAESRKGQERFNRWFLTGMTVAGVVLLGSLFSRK
An asterisk follows results filed as active; . = not tested or not shown; + = active, no number; ! = not active in a repeat. Hits are enriched below; roughly 1.9% of the tested compounds scored in any of these assays.

SMILES	MCL1 BIM primary	GLD-1 RNA inh	MEX-5 binding	Yeast superoxide	LANA-H2B inh	Bcl-xL primary
O=C(Nc1ccc(F)c(Cl)c1)C1CC2CCC1C2 (stereo unspecified)	0.6	5.1	-0.4	104.9	4.4	4.3
O=C(Nc1ccccc1)c1nn(-c2ccccc2)c(=O)cc1C(F)(F)F	3.8	-1.2	-30.3*	93.2	2.3	4.3
CC(C)C(=O)Nc1ccc2c(c1)nc(CCN1CCN(c3ccccn3)CC1)n2C	.	.	-0.4	98.3	-2.8	.
Cc1cccc(C)c1NC(=O)c1cn(-c2ccccc2)nc1-c1ccccc1	1.9	3.1	1.0	99.0	-0.8	4.4
COC(=O)CCC(=O)OC1(C)C(=O)C2=CN(CC(C)C)C(c3ccc(OC)cc3)=CC2=C(Br)C1=O (stereo unspecified)	45.7*	14.9	-17.5	91.7	-2.0	42.7*
Cc1ccc(CNC(=O)/C(C#N)=C\c2ccc(N(C)C)cc2)cc1	-8.8	-61.7	-60.4*	88.0	-2.7	-1.8
O=C(NCc1cccs1)c1cnc2ccccn2c1=O	-0.5	0.7	-0.8	105.5	9.8*	0.6
COCCN1CN(S(=O)(=O)c2ccc(Cl)cc2)c2nc3ccccc3nc21	2.5	7.3	1.9	102.8	1.0	1.9
COc1ccccc1CN=c1c([N+](=O)[O-])nn(-c2ccc3c(c2)OCCO3)n1O	-11.5	4.4	1.1	95.2	0.4	-2.9
O=C(COC(=O)CNC(=O)c1ccco1)Nc1ncc(Cl)cc1Cl	8.6	30.1	.	122.8	4.1	16.9
O=C(Nc1ccc(NC(=O)c2ccco2)c(Cl)c1)c1ccccc1	-1.3	2.7	-0.3	92.8	21.4*	1.1
COc1ccc(C2C(C(=O)c3ccco3)=C(O)C(=O)N2c2nnc(C)s2)cc1 (stereo unspecified)	32.0	23.9	-5.8	102.0	2.4	25.8
COc1ccc(OCC(=O)NCCCNC(=O)COc2ccc(OC)cc2)cc1	-2.7	1.7	.	92.5	11.0*	1.0
O=C(c1cc(-c2ccc(Cl)cc2)on1)N1CCCCCC1	-3.4	33.9*	-1.8	89.9	-0.7	2.5
COc1cc(NCCCC(C)N)c2ncccc2c1 (stereo unspecified)	.	.	-25.8*	.	.	.
COc1ccccc1N1CCN(C(=O)c2cc3c(=O)n4cccc(C)c4nc3s2)CC1	-2.4	-5.9	3.0	103.8	26.1*	1.3
CC(=O)c1ccc(COC(=O)c2cc3ccccc3oc2=O)cc1	7.5	4.7	-3.3	85.3	11.2*	4.0
O=C(c1ccccc1NS(=O)(=O)c1ccc([N+](=O)[O-])cc1[N+](=O)[O-])N1O[C@@H]2C=C[C@H]1C2	.	.	.	98.0	.	.
CN(C)/C(=N\S(=O)(=O)c1ccccc1)c1ccc(F)cc1	12.2	-2.6	-1.5	105.3	15.5*	7.6
C[C@@H]1C[C@H]2[C@@H]3CCC4=CC(=O)C=C[C@]4(C)[C@@]3(F)[C@@H](O)C[C@]2(C)[C@@]1(O)C(=O)COP(=O)(O)O	10.6	-0.2	3.0	101.9	46.7*!	8.5
CCN1CCc2c(C#N)c(N3CCOCC3)nc(NCCO)c2C1	39.7	26.6	-11.2	96.0	-1.9	44.3*
Cc1ccc(S(=O)(=O)N[C@@H](C)C(=O)N2CCC(C(=O)N3CCC[C@H]3C(=O)O)CC2)cc1	6.0	3.6	0.2	104.8	7.6*	2.6
Cc1nc2sccn2c(=O)c1CCN1CCC(=C(c2ccc(F)cc2)c2ccc(F)cc2)CC1	0.3	8.5	-3.9	97.2	8.3*	1.2
CC(C)(C)[C@H]1COC(=O)[C@H](Cc2ccc(F)cc2)CC/C=C/C[C@@H](CC(=O)N[C@H](CO)Cc2ccccc2)C(=O)N1	.	-1.8	.	80.5	8.9	.
COCCNC(=O)C(=O)NNC(=O)COc1ccc(OC)cc1	-2.9	9.3	-9.6	102.0	19.6*	-1.0
SMILES	MCL1 BIM primary	GLD-1 RNA inh	MEX-5 binding	Yeast superoxide	LANA-H2B inh	Bcl-xL primary
Cn1cccc1CC(=O)N/N=C\c1c2ccccc2cc2ccccc12	50.8*	17.8	-3.6	102.6	1.9	33.5*
Cc1cc(C)c(S(C)(=O)=O)c(=O)[nH]1	3.4	-8.5	0.3	91.1	4.6	2.0
Cc1nc(S/C(=C\c2ccc(-c3ccc(C(=O)O)c(Cl)c3)o2)C(=O)O)n[nH]1	.	.	-90.9*	.	.	.
CCOC(=O)N1CCN(Cc2ccccc2Cl)CC1	-4.8	87.2*	.	112.8	1.5	-2.4
COC(=O)CCC(=O)OC1(C)C(=O)C2=CN(C3CC3)C(c3ccc(OC)cc3)=CC2=C(Br)C1=O (stereo unspecified)	24.6	8.7	-6.6	100.3	2.6	25.3
COc1ccc(NC(=O)C2CCCCC2)cc1S(=O)(=O)N1CCOCC1	.	1.0	.	99.0	7.4	.
CC(=O)Nc1ccc(S(=O)(=O)NCCC(=O)N2CCc3ccccc32)cc1	-6.8	-3.9	0.4	125.2	-2.8	-3.2
O=C(COC(=O)c1ccc(O)cc1)Nc1cc(S(=O)(=O)N2CCOCC2)ccc1Cl	-10.3	-2.0	.	113.4	-0.5	-5.5
O=C(c1ccco1)N1N=C(c2ccco2)CC1c1ccc(Cl)cc1Cl (stereo unspecified)	-3.7	1.9	.	87.6	+	1.6
N#CCC(=O)Nc1ncc(Cc2ccccc2Cl)s1	-8.2	-9.1	-0.5	128.3	33.1*	-11.9
O=C(O)c1ccc(Nc2ccc([N+](=O)[O-])c3nonc23)cc1	.	.	5.2	112.0	-0.4	.
COc1ccccc1NC(=O)/C(=C\c1cccs1)NC(=O)c1ccco1	4.2	7.2	4.5	89.9	+	0.6
Cc1ccc(OCCNC(=O)c2cccc(S(=O)(=O)N3CCN(C)CC3)c2)cc1	-1.3	-0.3	.	88.0	-0.6	2.3
COc1ccccc1-n1cnnc1SCC(=O)Nc1cccc(S(N)(=O)=O)c1	-1.8	4.2	0.8	85.1	5.5	0.5
CCCCN1C=CC(=C2C(=O)c3ccccc3C2=O)C=C1	-2.2	6.7	-38.4*	109.5	7.5	0.7
CC1CCCC(C)N1C(=O)COC(=O)c1cc(=O)[nH]c2ccccc12 (stereo unspecified)	.	1.9	.	91.0	1.8	.
CCN(CC)c1ccc(/C=c2/sc3nnc(-c4ccccc4C)n3c2=O)cc1	-81.6	-69.3	-62.6*	114.6	-4.1	-51.7
CCN1C(=O)[C@H]2[C@H]3CN=C(SCC(=O)c4ccccc4)N3[C@@](C)(C(=O)OC)[C@H]2C1=O	.	.	.	88.4	.	.
CC(C)CCn1c(S(=O)(=O)O)nc2ccccc21	8.9	-3.7	-2.3	98.3	-2.1	5.3
Cc1cc(Cl)ccc1Nc1ncccc1C(N)=O	-1.9	0.7	-1.4	84.0	2.0	2.7
O=C(CS(=O)c1ccc(F)cc1)Nc1ccccc1Cl (stereo unspecified)	14.3	5.5	0.9	97.7	13.4*	13.0
CC(C)(C)OC(=O)C[C@@H]1C/C=C\C[C@H](CC(=O)NCCO)C(=O)NC[C@@H](c2ccccc2)OC1=O	.	7.8	.	85.0	6.9	.
CCN(CC)c1ccc2c(c1)C(=O)N(C)C2=O	28.0	19.7	-7.1	97.9	5.3	26.6
